Composite z-score and z-score data for 15 compounds are collected here from PubChem BioAssay.

The source made the active and inactive calls.

Experiment [1] can be described thus: anti-His antibody binders, primary screen, artefact control for SMM control protein annotation, biochemical, small-molecule microarray, 635 nm fluorescence (AID 1128).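 Note: score merges feature fluorescence with signal-to-noise for each printed compound spot.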 The settings on record: anti-His Alexa647 antibody binding, higher = more signal.
Experiment [2] relates to Human papillomavirus type 1a E7 protein (residues 1-88). Description: HPV1a E7 small-molecule binders, primary screen, biochemical, small-molecule microarray, residues 1-88, 635 nm (AID 1129). The settings on record: small-molecule microarray binding, fluorescence 635 nm; higher = more signal.
Experiment [3] has as its target Focal adhesion kinase 1 (Homo sapiens) (UniProt Q05397). Description: small-molecule microarray binders of FAK, primary screen, biochemical, 635/667 nm fluorescence, BSA, DTT (AID 1130).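 Note: composite of spot emission at 667 nm and signal to noise over triplicate slides.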 Conditions: PTK2 binding, 635 nm fluorescence, higher = more signal.
Experiment [4] concerns Fibrinogen (Alexa647-labelled). Description: fibrinogen binders on compound microarrays, profiling panel, artefact control for SMM control-protein annotation, biochemical, small-molecule microarray, 635/667 nm fluorescence (AID 1131).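 Note: z-score merges 667 nm fluorescence with per-spot signal-to-noise over triplicate slides.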 The settings on record: fibrinogen-A647 binding fluorescence, higher = more signal.
Experiment [5] has as its target Follistatin (Homo sapiens) (UniProt P19883). Description: follistatin binders on small-molecule microarrays, primary screen, biochemical, small-molecule microarray, 635/667 nm fluorescence (AID 1132). Conditions: FST binding, 635 nm fluorescence, higher = more signal.
Experiment [6] concerns the target Fibroblast growth factor 2 (Homo sapiens) (UniProt P09038). Description: FGF2 binders on small-molecule microarrays, primary screen, biochemical, small-molecule microarray, 635/667 nm fluorescence (AID 1133). Conditions: small-molecule microarray binding, FGF2, fluorescence 635/667; higher = more signal.
Experiment [7] is described as follows: mitochondrial membrane potential change in A549 cells, profiling panel, cell-based, JC-1 fluorescence, basal, 24 h, 100 nL (AID 1138).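 Note: A549 lung adenocarcinoma cells under basal conditions with no added stimulus; test concentration not given here.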 The settings on record: higher = more signal.
The subject of a further experiment is Lefty1. In words: Lefty1 binders on small-molecule microarrays, primary screen, biochemical, small-molecule microarray, 635/667 nm fluorescence (AID 1139). Conditions: small-molecule microarray binding, fluorescence 635/667; higher = more signal.
In experiment [8] the test system is wheat germ agglutinin (Triticum aestivum), Alexa647-labelled. Description: wheat germ agglutinin binders on compound microarrays, profiling panel, artefact control for SMM control-protein annotation, biochemical, small-molecule microarray, 635/667 nm fluorescence (AID 1140).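 Note: score merges 667 nm feature emission with signal to noise over triplicate slides.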 Conditions: WGA-A647 binding, 635 nm fluorescence, higher = more signal.
In experiment [9] the target is Luciferin 4-monooxygenase (Photinus pyralis) (UniProt P08659). In words: firefly luciferase enzyme inhibitors, primary screen, biochemical, luminescence, purified enzyme, 2006 set (AID 1141).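 Note: cell-free assay with purified firefly luciferase at 100 ng per well in PBS; test concentration not given here.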 The settings on record: SteadyGlo luminescence, 30 min, higher = more signal, called active from +8 up or from −8 down.
Luciferin 4-monooxygenase (Photinus pyralis), sequence (P08659 whole entry, looked up): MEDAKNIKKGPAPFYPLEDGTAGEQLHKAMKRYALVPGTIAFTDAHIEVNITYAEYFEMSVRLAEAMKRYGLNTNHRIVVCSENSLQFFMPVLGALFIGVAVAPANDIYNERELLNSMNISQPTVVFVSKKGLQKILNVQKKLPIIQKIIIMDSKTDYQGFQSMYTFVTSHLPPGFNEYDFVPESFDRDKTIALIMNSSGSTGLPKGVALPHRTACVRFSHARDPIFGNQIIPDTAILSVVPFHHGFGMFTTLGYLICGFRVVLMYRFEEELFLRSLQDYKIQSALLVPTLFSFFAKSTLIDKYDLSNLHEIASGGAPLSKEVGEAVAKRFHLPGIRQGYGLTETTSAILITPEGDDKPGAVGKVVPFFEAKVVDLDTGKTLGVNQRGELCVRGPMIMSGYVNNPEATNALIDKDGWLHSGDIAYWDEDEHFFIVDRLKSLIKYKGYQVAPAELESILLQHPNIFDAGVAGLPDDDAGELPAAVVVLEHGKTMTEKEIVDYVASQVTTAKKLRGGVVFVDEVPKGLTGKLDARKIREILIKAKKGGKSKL

Fibroblast growth factor 2 (Homo sapiens), sequence (P09038 whole entry, looked up): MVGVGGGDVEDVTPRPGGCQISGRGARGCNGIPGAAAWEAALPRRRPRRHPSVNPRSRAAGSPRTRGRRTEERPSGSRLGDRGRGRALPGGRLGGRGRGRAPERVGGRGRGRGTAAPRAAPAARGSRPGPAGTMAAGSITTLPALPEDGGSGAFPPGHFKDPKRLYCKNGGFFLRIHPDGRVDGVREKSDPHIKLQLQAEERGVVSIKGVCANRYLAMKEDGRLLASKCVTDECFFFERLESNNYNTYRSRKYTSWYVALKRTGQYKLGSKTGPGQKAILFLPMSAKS
Follistatin (Homo sapiens), sequence (P19883 whole entry, looked up): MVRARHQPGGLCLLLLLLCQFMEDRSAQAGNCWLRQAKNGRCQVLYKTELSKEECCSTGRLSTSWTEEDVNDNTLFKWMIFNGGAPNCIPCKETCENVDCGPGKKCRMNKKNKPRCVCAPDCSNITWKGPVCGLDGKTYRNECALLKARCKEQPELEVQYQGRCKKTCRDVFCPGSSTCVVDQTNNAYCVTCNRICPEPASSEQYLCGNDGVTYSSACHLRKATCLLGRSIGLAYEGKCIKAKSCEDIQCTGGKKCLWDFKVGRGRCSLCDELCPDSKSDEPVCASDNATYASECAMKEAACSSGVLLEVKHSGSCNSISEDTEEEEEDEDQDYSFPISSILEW
Focal adhesion kinase 1 (Homo sapiens), sequence (Q05397 whole entry, looked up): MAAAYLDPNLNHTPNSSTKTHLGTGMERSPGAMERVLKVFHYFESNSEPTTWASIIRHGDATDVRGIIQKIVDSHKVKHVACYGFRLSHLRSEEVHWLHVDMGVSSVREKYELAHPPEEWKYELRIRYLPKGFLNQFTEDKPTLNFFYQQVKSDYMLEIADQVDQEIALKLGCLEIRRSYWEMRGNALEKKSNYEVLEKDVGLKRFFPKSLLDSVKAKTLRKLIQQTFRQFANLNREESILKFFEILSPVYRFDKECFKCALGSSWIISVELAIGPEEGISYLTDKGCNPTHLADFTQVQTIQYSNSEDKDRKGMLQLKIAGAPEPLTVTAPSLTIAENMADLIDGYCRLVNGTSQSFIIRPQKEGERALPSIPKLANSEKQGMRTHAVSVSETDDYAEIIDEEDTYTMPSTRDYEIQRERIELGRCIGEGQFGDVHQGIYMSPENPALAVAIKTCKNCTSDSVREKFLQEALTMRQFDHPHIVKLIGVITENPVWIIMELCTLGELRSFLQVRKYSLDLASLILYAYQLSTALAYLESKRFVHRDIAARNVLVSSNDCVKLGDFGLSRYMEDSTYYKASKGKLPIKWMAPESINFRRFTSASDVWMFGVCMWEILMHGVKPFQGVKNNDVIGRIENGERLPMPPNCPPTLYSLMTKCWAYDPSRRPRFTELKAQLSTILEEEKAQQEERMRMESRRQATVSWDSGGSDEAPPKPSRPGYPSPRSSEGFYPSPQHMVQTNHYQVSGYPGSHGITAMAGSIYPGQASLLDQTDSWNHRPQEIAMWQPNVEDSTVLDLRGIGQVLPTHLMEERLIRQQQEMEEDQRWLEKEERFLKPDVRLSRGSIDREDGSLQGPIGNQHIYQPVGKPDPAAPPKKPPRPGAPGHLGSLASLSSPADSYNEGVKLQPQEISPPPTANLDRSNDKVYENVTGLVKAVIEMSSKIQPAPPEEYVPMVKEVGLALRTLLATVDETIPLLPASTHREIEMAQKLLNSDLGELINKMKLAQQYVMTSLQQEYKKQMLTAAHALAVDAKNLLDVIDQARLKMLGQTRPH

Turning to `C=C(/C(=C/C[C@@H](OC(C)=O)c1ccccc1OCCO)c1cnc2ccccc2c1)C(C)C`, the composite z-score in [1] was 0.119; in experiment [2], -0.198; in experiment [3], 0.0328; in experiment [4], -0.571; in [5] it was 1.17; in experiment [6] it was 1.48. In addition, the figures for the composite z-score (with Lefty1; in experiment [8]) were 1.58 and 1.05, respectively. The z-score in experiment [7] was -0.111; in [9], -0.557 (inactive).
As for `C[N+](C)(C)CCCCCCNC(=O)[C@H]1C[C@H]2C(=O)N3CCC[C@H]3C(=O)N2[C@H]1c1cccc(OCCO)c1`, the composite z-score in [1] was 1.38; in [2], 0.874; in [3], 0.141; in [4], 0.242; in experiment [5], 1.3; in [6] it was 1.35. In addition, the composite z-score was 1.64 in the experiment with Lefty1 and -0.0285 in experiment [8]. Besides, the z-score in experiment [7] is -1.05; in experiment [9], 0.126 (inactive).
As to `CC(C)(C)OC(=O)CC[C@]1(C(=O)O)COC(c2ccc(OCCCO)cc2)=N1`, the composite z-score in [1] was 0.541; in experiment [2] it was -0.173; in experiment [3], -0.108; in experiment [4] it was 0.68; in experiment [5], -0.747; in [6], -1.23. Further, the composite z-score was -0.552 with Lefty1 and 0.62 in experiment [8]. Besides, the figures for the z-score in experiment [7] and in experiment [9] were 0.352 and -0.306 (inactive), respectively.
Take `C=CCOC(=O)[C@@H]1[C@H]2C(=O)O[C@H](c3ccccc3)[C@H](c3ccccc3)N2[C@H](c2ccc(OCCOC(=O)[C@@H]3C[C@@H]4C(=O)N5CCC[C@H]5C(=O)N4[C@@H]3c3cccc(OCCO)c3)cc2)[C@@]12C(=O)Nc1ccc(I)cc12`: the composite z-score was determined as 1.16 in experiment [1]; 1.07 in experiment [2]; 0.468 in experiment [3]; 0.4 in [4]; 1.43 in experiment [5]; 1.92 in [6]. In addition, the composite z-score with Lefty1 is 1.42; in [8], 0.504. The z-score in experiment [7] was -1.17; in experiment [9] it was 1.13 (inactive).
Take `COCCOC(=O)N1C(=O)[C@@]2(c3cc(C#Cc4ccc(OC)cc4)ccc31)[C@H](C(=O)N1CCc3cc(OC)c(OC)cc3C1)[C@H]1C(=O)O[C@H](c3ccccc3)[C@H](c3ccccc3)N1[C@@H]2c1ccc(OCCO)cc1`: the composite z-score in experiment [1] amounted to 0.839; in experiment [2] it was 1.13; in experiment [3] it was 0.5; in [4], 0.195; in [5], 1.19; in experiment [6], 1.3. The figures for the composite z-score (with Lefty1; in [8]) were 0.88 and 0.596, respectively. Further, the figures for the z-score in experiment [7] and in [9] were -1.79 and -1.23 (inactive), respectively.
As for `COC(=O)[C@@]1(Cc2ccccc2)[C@H]2c3cc(C(=O)N(C)C)n(Cc4ccc(O)c(OC)c4)c3C[C@H]2CN1C(=O)c1ccccc1`, the composite z-score in experiment [1] is 2.42; in experiment [2], 1.11; in [3], 1.12; in [4], 0.418; in [5] it was 0.465; in experiment [6] it was -0.875. Also, the composite z-score with Lefty1 was -0.239; in [8], -0.0465. Besides, the results for the z-score in experiment [7] and in experiment [9] were -1.29 and 1.19 (inactive), respectively.
On to `O=C1C2C=CC(C(O)c3cccc4ccccc34)N(Nc3ccccc3)C2C(=O)N1c1ccccc1` (stereo not given), for which the composite z-score was 2.24 in experiment [1]; 1.17 in [2]; 1.99 in experiment [3]; 0.971 in [4]; 1.23 in experiment [5]; 0.729 in experiment [6]. Besides, the composite z-score in the experiment on Lefty1 amounted to 0.576; in experiment [8], 0.753. For the same compound, the z-score was -0.39 in experiment [7] and -1.05 (inactive) in experiment [9].
For the compound `CC(C)N1CC=CC23O[C@@H]4C=CCOC(=O)[C@@H]4[C@H]2C(=O)N(CCCCCCO)[C@@H]3C1=O` (stereo not given in full), the composite z-score in experiment [1] is -0.249; in [2], -0.407; in experiment [3] it was -0.181; in experiment [4], -1.66; in [5] it was -0.663; in experiment [6] it was -1.19. Further, the results for the composite z-score (with Lefty1; in experiment [8]) were -0.0359 and 0.666, respectively. For the same compound, the z-score in experiment [7] was -0.525; in experiment [9], 0.287 (inactive).
For the compound `COC(=O)[C@@]1(Cc2ccc(OC)cc2)[C@H]2c3cc(C(=O)N4CCCC4)n(Cc4ccc(C)o4)c3C[C@H]2CN1C(=O)c1ccccc1`, the composite z-score in [1] was 0.849; in [2] it was 1.2; in [3], -0.0727; in experiment [4], -0.369; in experiment [5] it was 1.09; in experiment [6], -0.648. The figures for the composite z-score (in the experiment with Lefty1; in experiment [8]) were -0.211 and 0.26, respectively. The z-score in [7] is -3.11; in experiment [9] it was -22.4 (active).
With `COC(=O)[C@@]1(Cc2ccc(OC)cc2)[C@H]2c3cc(C(=O)N(C)C)n(CCF)c3C[C@H]2CN1C(=O)c1ccccc1`, the composite z-score in [1] was found to be 1.9; in experiment [2], 1.25; in experiment [3] it was 0.842; in experiment [4], 1.01; in [5], 0.887; in experiment [6], 0.127. The composite z-score in the experiment on Lefty1 is -0.698; in experiment [8], 1.32. The z-score in [7] is 0.486; in experiment [9], 0.948 (inactive).
For `C=CC[C@]1(C(=O)NCC(O)CO)N=C(c2ccc(OCCCO)cc2)O[C@H]1c1ccccc1N=[N+]=[N-]` (stereo not given in full), the composite z-score came out at 2.28 in experiment [1]; 0.653 in experiment [2]; 0.302 in [3]; 0.66 in experiment [4]; 1.1 in [5]; 0.264 in experiment [6]. Besides, the composite z-score in the experiment with Lefty1 is -0.661; in experiment [8], 0.986. Also, the z-score in experiment [7] was -0.152; in experiment [9] it was -6.91 (inactive).
For the compound `COCCOC(=O)N1C(=O)[C@@]2(c3cc(C#Cc4ccc(OC)cc4)ccc31)[C@H](c1ccc(OCCO)cc1)N1[C@H](c3ccccc3)[C@H](c3ccccc3)OC(=O)[C@H]1[C@@H]2C(N)=O`, the composite z-score in experiment [1] was found to be 2.14; in [2] it was 1.13; in [3] it was 1.03; in [4], 0.519; in experiment [5], 1.41; in experiment [6], 1.31. For the same compound, the composite z-score in the experiment on Lefty1 is 1.39; in [8], 1. Also, the figures for the z-score in experiment [7] and in [9] were -1.28 and -0.35 (inactive), respectively.
On to `C=CCOC(=O)[C@H]1[C@@H]2C(=O)O[C@@H](c3ccccc3)[C@@H](c3ccccc3)N2[C@@H](c2ccc(OCCOC(=O)[C@H]3C[C@H]4C(=O)N[C@@H](CCCCN(C)C)C(=O)N4[C@H]3c3ccc(O)cc3)cc2)[C@]12C(=O)Nc1ccccc12`, for which the composite z-score in experiment [1] is -0.127; in experiment [2], 1.13; in experiment [3] it was 0.806; in experiment [4], -0.104; in experiment [5] it was 1.43; in [6] it was 1.59. The composite z-score came to 1.5 with Lefty1 and 0.0515 in experiment [8]. Further, the z-score in [7] was -0.58; in [9] it was -0.552 (inactive).
For the compound `C=C(CCCC)/C(=C/C[C@H](OC(=O)c1ccncc1)c1ccc(CO)o1)c1cc(C(=O)OC)ccc1OC`, the composite z-score in experiment [1] is 0.872; in experiment [2] it was 1.19; in experiment [3] it was -0.0174; in [4], 0.826; in experiment [5], 0.899; in experiment [6], 1.08. Moreover, the composite z-score in the experiment with Lefty1 is 1.28; in [8], 1.04. The z-score in [7] was -0.648; in [9], -1.19 (inactive).
For the compound `COC(=O)c1ccc(OC)c(/C=C\CC(CCc2ccccc2)OC(=O)c2ccncc2)c1` (stereo not given), the composite z-score in experiment [1] was 0.499; in [2], -0.235; in experiment [3], -0.21; in [4], -0.358; in experiment [5] it was 1.45; in [6] it was 1.23. Besides, the composite z-score in the experiment on Lefty1 was determined as 1.01; in experiment [8], 0.334. Moreover, the z-score was 1.38 in [7] and -0.912 (inactive) in experiment [9].
